High-throughput results: PubChem BioAssay, National Center for Advancing Translational Sciences (NCATS)
PLK1 PBD block: qHTS for Inhibitors of PLK1-PDB (polo-like kinase 1 - polo-box domain): Primary Screen; Serine/threonine-protein kinase PLK1 (Homo sapiens), P53350; Plk1 PBD binding of FITC phosphopeptide, fluorescence polarization; Potency, µM, actives largely listed as inhibitors; 2.8% of 360,000 active; AID 720504, 2013; further: series mostly up to about 57 µM; nearly all actives have a fitted effect of over 65% in size
KAT2A inh: qHTS Assay for Inhibitors of GCN5L2. Histone acetyltransferase KAT2A (Homo sapiens), Q92830. GCN5L2 HAT assay, ThioGlo1 CoA-SH fluorescence. Potency, µM (titrated, usually from 58.9 µM), most hits filed as inhibitors. 0.21% of 390,000 active. AID 504327, 2011
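Titration-based screen in which CoA formation is detected via maleimide probe ThioGlo1 (50uM) turning fluorescent on thiol reaction; substrates H3(1-25) 75uM and acetyl-CoA 70uM, GCN5L2 20nM, 20 min incubation at room temperature.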
VDR inh: Inhibitors of the vitamin D receptor (VDR): qHTS; 0.93% of 400,000 active; AID 504847, 2011; VDR-SRC2-3 peptide fluorescence polarization, 2 h; Potency, µM, most hits filed as inhibitors; Vitamin D3 receptor (Homo sapiens), P11473
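Fluorescence polarization assay of small-molecule disruption of VDR binding to coregulator peptide SRC2-3. Compounds and controls pin-transferred, then read after 2 h incubation at ambient room temperature.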
ALOX12 inh: Primary qHTS assay for inhibitors of human arachidonate 12S-lipoxygenase (ALOX12): Round 2 | Potency, µM (titrated, usually from 108 µM), actives largely listed as inhibitors | 1.1% of 580,000 active | purified 12hLO, xylenol orange hydroperoxide absorbance | Polyunsaturated fatty acid lipoxygenase ALOX12 (Homo sapiens), P18054
Target sequence (P18054 whole entry, looked up): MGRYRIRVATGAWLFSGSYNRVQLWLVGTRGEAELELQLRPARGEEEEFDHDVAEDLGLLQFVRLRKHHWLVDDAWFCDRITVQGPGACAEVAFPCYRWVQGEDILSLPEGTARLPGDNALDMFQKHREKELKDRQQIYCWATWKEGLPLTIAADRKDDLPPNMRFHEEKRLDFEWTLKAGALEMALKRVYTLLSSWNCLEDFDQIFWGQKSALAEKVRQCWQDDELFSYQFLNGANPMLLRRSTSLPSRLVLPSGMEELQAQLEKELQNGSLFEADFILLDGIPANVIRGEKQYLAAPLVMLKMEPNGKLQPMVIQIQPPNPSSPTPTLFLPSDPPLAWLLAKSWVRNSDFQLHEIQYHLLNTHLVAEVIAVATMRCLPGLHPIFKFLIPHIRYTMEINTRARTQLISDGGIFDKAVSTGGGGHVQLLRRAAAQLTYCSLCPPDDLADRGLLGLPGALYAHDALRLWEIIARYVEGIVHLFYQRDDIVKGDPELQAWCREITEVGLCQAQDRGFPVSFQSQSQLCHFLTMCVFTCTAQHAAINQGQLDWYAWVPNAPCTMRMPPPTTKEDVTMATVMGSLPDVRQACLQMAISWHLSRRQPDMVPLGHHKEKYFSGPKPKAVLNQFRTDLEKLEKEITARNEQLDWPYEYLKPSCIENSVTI
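Purified human 12hLO (150 nM final) in 25 mM Hepes, 0.01% Triton X-100, pH 7.0 was preincubated 15 min at room temperature with compound. Then 40 uM arachidonic acid was added, 30 min. Hydroperoxide was read by Fe-XO absorbance ratio 573/405 nm.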
Numbers stand for hits; ! = not confirmed by another sample. In the library only some 3% were active in any assay of this set; here they are far more common. The call rests on the fitted dose curve; in most records, active means well fitted curve in the direction sought with a large enough effect; inconclusive means small, poorly fitted or top-dose-only effect, or another doubt; inactive means no such curve, though single readings can be large; an effect the other way counts as inactive or inconclusive.

Screening c1ccc2c(c1)CCN(Cc1ccc3c(c1)CNCCO3)C2 returned ALOX12 inh inactive.
`CCn1c(O)c(C=Nc2ccccc2)oc1=S` gave PLK1 PBD block 27µM, KAT2A inh inactive, VDR inh inactive and ALOX12 inh inactive.
For O=S(=O)(Nc1nc(-c2ccco2)c(-c2ccco2)s1)c1ccc(F)cc1F the results were PLK1 PBD block inconclusive and ALOX12 inh 7.9µM.
CN(C)CCN1C(=O)C(O)=C(C(=O)c2cc3ccccc3o2)C1c1ccc(OCc2ccccc2)cc1 (stereo unspecified) was read as ALOX12 inh 25µM.
Screening Cc1cccc(NC(=O)COc2ccc3c(C)cc(=O)oc3c2)c1 returned ALOX12 inh inactive.
`O=C(Nc1ccc(Br)cc1)C1CC2CCC1C2` (stereo unspecified) gave ALOX12 inh inactive.
O=C(c1c(F)c(F)c(F)c(F)c1F)N1CCN(c2cccc(C(F)(F)F)c2)CC1 was read as PLK1 PBD block 6µM, KAT2A inh inactive, VDR inh inconclusive and ALOX12 inh inactive.
For CC1=NN(c2ccc(Br)cc2)C(=O)/C1=C/c1ccc(-c2ccccc2C(=O)O)o1 the results were PLK1 PBD block 11.9µM, KAT2A inh inactive, VDR inh inconclusive and ALOX12 inh inactive.
CC(=O)C1=C(C)N(Cc2ccc(F)cc2)C(=S)NC1c1cccc(Br)c1 (stereo unspecified) was read as ALOX12 inh 40µM.
For COCCNC(=O)CCC(=O)NNc1nc2ccccc2c2nc(C)nn12 the results were PLK1 PBD block inactive, KAT2A inh inactive, VDR inh inactive and ALOX12 inh inactive.
CC1=CC(=O)c2ccccc2C1=O was read as PLK1 PBD block inactive, KAT2A inh inactive, VDR inh 3.55µM! and ALOX12 inh inconclusive.
For CC1(COc2ccc(C[C@H]3SC(=O)NC3=O)cc2)CCCCC1 the results were KAT2A inh 35.5µM, VDR inh inactive and ALOX12 inh inconclusive.
Screening O=C(c1ccc(Br)cc1)c1coc2ccc(O)cc12 returned PLK1 PBD block inactive, VDR inh inactive and ALOX12 inh 22.4µM.
`COc1ccc(C2CC(c3cccc(Br)c3)=NN2c2ccc(S(N)(=O)=O)cc2)cc1` (stereo unspecified) gave PLK1 PBD block inactive, KAT2A inh inactive, VDR inh inactive and ALOX12 inh inconclusive.
Screening O=C(Oc1ccc(N(Cc2cccs2)C2=NS(=O)(=O)c3ccccc32)cc1)c1ccccc1Cl returned PLK1 PBD block 2.67µM, KAT2A inh inactive, VDR inh inconclusive and ALOX12 inh inactive.
Cc1ccc(Nc2nnc(Cc3ccccc3)c(=O)[nH]2)cc1Cl was read as ALOX12 inh inactive.
`Cc1ccc(C2=[N+]([O-])C(C)(C)C(c3ccc(C)cc3)=[N+]([O-])C2(C)C)cc1` gave ALOX12 inh inactive.
For O=C(N/N=C\C=C\c1ccco1)c1cc(-c2ccc3ccccc3c2)n[nH]1 the results were PLK1 PBD block inactive, KAT2A inh inactive, VDR inh inactive and ALOX12 inh 39.8µM.
O=C(Cc1cccc(F)c1)N1CCC(Oc2ccccc2-c2nc(C3CC3)no2)C1 (stereo unspecified) was read as ALOX12 inh inactive.
O=C(O)C1Sc2[nH]c(=O)sc2C2c3cc(Br)ccc3OC(=O)C12 (stereo unspecified) was read as PLK1 PBD block 30µM, KAT2A inh inactive, VDR inh inconclusive and ALOX12 inh inconclusive.
`Cc1cccc(OCC2(CNCc3c(C)noc3C)C[C@@H](O)[C@@H](O)C2)n1` (stereo partly specified) gave ALOX12 inh 32µM.
For COc1ccc2oc(=O)c(-c3nc(-c4ccccc4Cl)no3)cc2c1 the results were ALOX12 inh inactive.
Screening COc1ccc(CCNC(=O)Cc2c(C)c3ccc(OC)c(OC)c3oc2=O)cc1 returned ALOX12 inh inactive.
`O=C(Nc1ccccc1)c1ccccc1N=Cc1ccccc1O` gave PLK1 PBD block inactive, KAT2A inh inactive, VDR inh inactive and ALOX12 inh inconclusive.
CC(Oc1ccc(F)cc1)C(=O)Nc1cc(S(=O)(=O)N2CCCCC2)ccc1N1CCOCC1 (stereo unspecified) was read as PLK1 PBD block inactive, KAT2A inh inactive, VDR inh inactive and ALOX12 inh inconclusive.
For COc1ccccc1N(C)S(=O)(=O)c1ccc(C(=O)O)cc1 the results were PLK1 PBD block inactive, KAT2A inh inactive, VDR inh inactive and ALOX12 inh inactive.
For CCN1CCN(c2ccc(S(=O)(=O)N3CCCCC3)cc2NC(=O)C(C)Oc2ccc(F)cc2)CC1 (stereo unspecified) the results were PLK1 PBD block inactive, KAT2A inh inactive, VDR inh inactive and ALOX12 inh 45µM.
`CCOc1cc(N2CCOCC2)c(OCC)cc1NC(=O)CSc1ncccc1C(=O)O` gave PLK1 PBD block inactive, KAT2A inh inactive, VDR inh inactive and ALOX12 inh 11µM.
N#CCCn1cc(/C=N/NC(N)=S)c(-c2ccc(Br)cc2)n1 was read as PLK1 PBD block inactive, KAT2A inh inactive, VDR inh inactive and ALOX12 inh inconclusive.
`C=CCSC1=N/C(=C\C=C\c2ccccc2)C(=O)S1` gave ALOX12 inh 14µM.
Screening Cc1cc(C)n2nc(/C(C#N)=C/c3ccccn3)c(C#N)c2n1 returned PLK1 PBD block inactive, KAT2A inh inactive, VDR inh 20µM and ALOX12 inh inconclusive.
Screening CSC1=NSC2=NC(=O)/C(=C\c3ccc(OC(=O)c4ccco4)cc3)C(=N)N12 returned PLK1 PBD block inconclusive, KAT2A inh inactive, VDR inh inactive and ALOX12 inh inconclusive.
For Cc1ccc(-c2cc(C(=O)NN=C3CCCC3)c3ccccc3n2)cc1 the results were PLK1 PBD block inactive, KAT2A inh inactive, VDR inh inconclusive and ALOX12 inh inactive.
`Cc1cc(C(=O)NCc2ccccc2Cl)n(-c2ccccc2)n1` gave PLK1 PBD block 27µM, KAT2A inh inactive, VDR inh inactive and ALOX12 inh inactive.
Cc1cccc(C)c1NC(=O)C(=O)c1c(C)[nH]c2ccccc12 was read as ALOX12 inh inactive.
`Clc1ccc(Sc2cc(Cl)c(Cl)cc2Cl)cc1` gave KAT2A inh inactive and VDR inh inactive.
For N#C/C(=C\c1ccc(O)c([N+](=O)[O-])c1)c1nc2ccccc2s1 the results were PLK1 PBD block 24µM, KAT2A inh inactive, VDR inh inconclusive and ALOX12 inh 22µM.
`COc1cccc(C(=O)OC(C)C(=O)C23CC4CC(CC(C4)C2)C3)c1OC` (stereo unspecified) gave ALOX12 inh inactive.
For O=C(Nc1cccn(Cc2c(Cl)cccc2Cl)c1=O)C1CC1 the results were PLK1 PBD block 27µM, KAT2A inh inactive, VDR inh inactive and ALOX12 inh inactive.
For COc1ccccc1CNC(=O)c1cn(C)c(=O)c2cc(OC)c(OC)cc12 the results were PLK1 PBD block 19µM, KAT2A inh inactive, VDR inh inconclusive and ALOX12 inh inactive.
`O=C(c1cc(-c2ccc3c(c2)OCCO3)nc2ccccc12)N1CCOCC1` gave ALOX12 inh inactive.
